Experimental data reported in PubChem BioAssay (Tox21).
Results filed as inconclusive are left out. Entries that show only a call come without a potency. Unmarked numbers belong to inactive results. Active and inactive are the calls of the source. Calls come from the whole dose curve; as a rule, active = well fitted cell-killing curve with a large enough effect in the repeat runs; inconclusive = weak or mixed curves, or effect the other way; inactive = flat fitted curve, though single readings scatter.
Potency is the fitted concentration of half-maximal effect.

Assay: qHTS assay to identify small molecule antagonists of the estrogen receptor alpha (ER-alpha) signaling pathway using the BG1 cell line in the presence of 0.1 nM 17-beta-estradiol - cell viability counter screen (AID 1259241); note: nearly all actives have a fitted effect of over 40% in size
Settings: VM7Luc4E2 (BG1) viability, CellTiter-Fluor protease, 22 h, 0.1 nM estradiol agonist added; series mostly up to 92.4 µM
Source text: National Center for Advancing Translational Sciences [NCATS]
NIH Chemical Genomics Center [NCGC]
U.S. Environmental Protection Agency [EPA]
National Institutes of Environmental Health Sciences [NIEHS]
National Toxicology Program [NTP]
U.S. Food and Drug Administration [FDA]
Estrogen receptor (ER), a member of the nuclear hormone receptor plays an important role in development, metabolic homeostasis and reproduction. Two subtypes of ER, ER-alpha and ER-beta, have similar expression patterns with some uniqueness in both types. Endocrine disrupting chemicals (EDCs) and their interactions with steroid hormone receptors like ER causes disruption of normal endocrine function. Therefore, it is important to understand the effect of environmental chemicals in ER signaling pathway. For identifying ER antagonists, VM7Luc4E2 cell line was used to screen against Tox21 compound libraries.
VM7Luc4E2 cell line (provided by Denison MS, University of California) endogenously express full-length ER-alpha and is stably transfected with a plasmid containing four estrogen responsive elements (ERE) upstream of a luciferase reporter gene. The current screening for identification of ER-alpha inhibitors against Tox21 compound libraries used lower concentration (0.1 nM) of 17beta-Estradiol as a stimulator. The cytotoxicity of the Tox21 compound libraries against VM7Luc4E2 cell line was tested by measuring live-cell protease activity using CellTiter-Fluor assay in the same wells.
Tox21 Assay Protocol Summary:
VM7Luc4E2 cells were cultured in phenol red free assay medium containing 10% charcoal stripped FBS for 5 days prior to the assay. The cells were dispensed at 4,000 cells/well in 4 uL of assay medium into white wall/solid-bottom 1536-well plates (Corning Life Sciences, Corning, NY) using a Multidrop Combi (ThermoFisher Scientific, Waltham, MA) dispenser. After the assay plates were incubated at 37C and 5% CO2 for 24 hr, 23 nL of compounds dissolved in DMSO, positive controls or DMSO only was transferred to the assay plates by a Pintool station (Kalypsys, San Diego, CA). The transfer of compounds was followed by the addition of 1 uL of 0.1 nM (final concentration) agonist (17beta-Estradiol)/assay medium using a Flying Reagent Dispenser (FRD, Aurora Discovery, San Diego, CA). The plates were incubated at 37C and 5% CO2 for 22 hr. For cytotoxicity assay, 1 uL of CellTiter-Fluor reagent (Promega Corporation, Madison, WI) was added to each well using the FRD and after 30 min incubation at 37C and 5% CO2, The fluorescence intensity was measured using ViewLux plate reader (PerkinElmer, Shelton, CT).
In the case of `CC(=O)c1cccc([N+](=O)[O-])c1`, the Potency was “inactive”.
In the case of `C[C@@H]1C[C@H]2O[C@@]3(O[C@@H]2C(C)(C)O)[C@H](O)[C@@]2(C)[C@@H]4CC[C@H]5C(C)(C)[C@@H](O[C@@H]6OC[C@@H](O)[C@H](O)[C@H]6O)CC[C@@]56C[C@@]46CC[C@]2(C)[C@@H]13`, the Potency was “inactive”.
With `CC(=O)c1ccc2c(c1)N(CCCN1CCC(CCO)CC1)c1ccccc1S2` the Potency was “inactive”.
With `Nc1cccc([N+](=O)[O-])c1` the Potency was “inactive”.
For `Nc1ccc([N+](=O)[O-])c(C(F)(F)F)c1`, the Potency was “inactive”.
In the case of `CN(C)c1ccc(/C=C/c2ccc([N+](=O)[O-])cc2)cc1`, the activity change, negative = cytotoxicity was 7.98% [at 8.39 µM].
In the case of `CC(C)(O)c1ccc(CNC(=O)c2cccnc2Oc2ccc(F)cc2)cc1`, the Potency was “inactive”.
With `CCC(C)O` (stereo not given) the Potency was “inactive”.
With `CN1CCC(=C2c3ccccc3Sc3ccccc32)CC1` the Potency was “inactive”.
For `CCN(CC)c1ccc2c(-c3ccccc3C(=O)O)c3ccc(=[N+](CC)CC)cc-3oc2c1`, the Potency was 8.63 µM (active).
For `CCCCC(=O)OCC(=O)[C@H]1[C@H](C)C[C@H]2[C@@H]3C[C@H](F)C4=CC(=O)C=C[C@]4(C)[C@@]3(F)[C@@H](O)C[C@@]21C`, the Potency was “inactive”.
In the case of `O=C1c2ccccc2S(=O)(=O)N1CCCCN1CCN(c2ncccn2)CC1`, the Potency was “inactive”.
With `CCCCCCCCCCCc1ccccc1` the Potency was “inactive”.
In the case of `COC(=O)c1ccc(I)cc1S(=O)(=O)NC(=O)Nc1nc(C)nc(OC)n1`, the Potency was “inactive”.
With `Cc1ccc(C(=O)Oc2ccc(C(O)CNC(C)(C)C)cc2OC(=O)c2ccc(C)cc2)cc1` (stereo not given) the Potency was “inactive”.
For `CC(C)=CCC/C(C)=C/CC/C(C)=C/CO`, the Potency was “inactive”.
In the case of `O=[N+]([O-])c1ccc2[nH]ncc2c1`, the Potency was “inactive”.
With `C[C@H](CCC(=O)O)[C@H]1CC[C@H]2[C@@H]3CC[C@@H]4C[C@H](O)CC[C@]4(C)[C@H]3C[C@H](O)[C@]12C` the Potency was “inactive”.
In the case of `CC(C)CC(=O)C1C(=O)c2ccccc2C1=O`, the Potency was “inactive”.
For `CCn1cc(C(=O)O)c(=O)c2cnc(N3CCNCC3)nc21`, the Potency was “inactive”.
With `CCCCCCCN` the Potency was “inactive”.
In the case of `CNCCCN1c2ccccc2CCc2ccccc21`, the Potency was “inactive”.
In the case of `CCOCC(O)COc1ccc(NC(=O)CC[S+](C)C)cc1` (stereo not given), the Potency was “inactive”.
For `NCc1ccccc1Sc1ccccc1CO`, the Potency was “inactive”.
In the case of `CN(C)CCN(Cc1ccccc1)c1ccccn1`, the Potency was “inactive”.
In the case of `COc1cccc(N(C)C(=S)Oc2ccc3c(c2)CCCC3)n1`, the Potency was “inactive”.
With `CC1CCC(=O)C1=O` (stereo not given) the Potency was “inactive”.
In the case of `CC1(c2ccccc2)OC(C(=O)O)=CC1=O` (stereo not given), the Potency was “inactive”.
With `CCC(=O)O[C@]1(C(=O)CCl)[C@@H](C)C[C@H]2[C@@H]3CCC4=CC(=O)C=C[C@]4(C)[C@@]3(F)[C@@H](O)C[C@@]21C` the Potency was “inactive”.
With `Cn1c(=O)cc(Oc2ccc(F)cc2F)c2cnc(NCC(C)(C)O)nc21` the Potency was “inactive”.
For `CC1=CC[C@H](C(C)C)C=C1`, the Potency was “inactive”.
With `CC/C=C\CCOC(=O)CC` the Potency was “inactive”.
For `CCOC(=O)C(F)(F)F`, the Potency was “inactive”.
With `NCC(=O)CCC(=O)O` the Potency was “inactive”.
For `C[N+]1(CC2COC(c3ccccc3)(C3CCCCC3)O2)CCCCC1` (stereo not given), the Potency was “inactive”.
In the case of `CCOC(=O)C(O)c1ccccc1` (stereo not given), the Potency was “inactive”.
With `NS(=O)(=O)c1ccc(N2CCCCS2(=O)=O)cc1` the Potency was “inactive”.
For `CCC(Cl)CCC(Cl)C(Cl)CC(Cl)C(Cl)C(Cl)CCl` (stereo not given), the Potency was “inactive”.
With `CCCCCCCCCCCCCCCCOS(=O)(=O)O` the Potency was “inactive”.
In the case of `CCOC(=O)c1cccnc1`, the Potency was “inactive”.
